Over roughly 16,000 sequences, “rpm ratio (pull-down/input)” has its median near 0.94; the highest 2% begin near 1.7. The entries come from a sample that favours the highest values as a whole.
Molecular target: T1, MBP-FoxP1dN (Mus musculus, UniProt P58462 326-579)
T1 sequence: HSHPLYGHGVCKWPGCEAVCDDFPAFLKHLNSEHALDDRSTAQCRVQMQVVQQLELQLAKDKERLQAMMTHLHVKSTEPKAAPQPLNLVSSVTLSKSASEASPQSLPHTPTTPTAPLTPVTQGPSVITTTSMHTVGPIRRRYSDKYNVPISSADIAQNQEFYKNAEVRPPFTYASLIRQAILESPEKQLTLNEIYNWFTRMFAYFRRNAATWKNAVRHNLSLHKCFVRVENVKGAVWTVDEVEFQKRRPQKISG
Assay: PD-seq (MBP pull-down with sequencing); 20 mM Tris-HCl pH 7.5, 100 mM NaCl, 1.5 mM MgCl2, 0.4 uM protein, 0.1 uM dsDNA library, 30 min, room temperature, amylose pull-down; high values mean tight binding
Settings: protein: recombinant; tags: His6-MBP; chain copies: 2; dsDNA, one strand shown
Outline: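 His6-MBP-tagged mouse FoxP3 or FoxP1 fragment lacking the N-terminus, expressed in E. coli, was mixed at 0.4 µM with 0.1 µM Klenow-filled double-stranded degenerate DNA library. Incubation was 30 min at room temperature in Tris pH 7.5 buffer with NaCl and MgCl2. Complexes were caught on amylose resin and washed three times; DNA was released with proteinase K, PCR-barcoded and Illumina-sequenced. Binding is reads-per-million enrichment, pull-down over input, with replicates pooled.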

Sequence	binding signal
GATGATTGTTCTCCCAGCTGATGAATTGGTCAGGTCGAGTAAACAAATTTTCCTAATCTTTCTGTTCAAGCGCCATCTAC	0.794 RPM ratio (pull-down/input)
GATGATTGTTCTCCCAGCTGATGAATTCATGCATTCGAGTAAACAAATTTTCCTAATCTTTCTGTTCAAGCGCCATCTAC	1.29 RPM ratio (pull-down/input)
GATGATTGTTCTCCCAGCTGATGAATTTTTTGCTTCGAGTAAACAAATTTTCCTAATCTTTCTGTTCAAGCGCCATCTAC	0.938 RPM ratio (pull-down/input)
GATGATTGTTCTCCCAGCTGATGAATTGATATTATCGAGTAAACAAATTTTCCTAATCTTTCTGTTCAAGCGCCATCTAC	1.92 RPM ratio (pull-down/input)
GATGATTGTTCTCCCAGCTGATGAATTGTGTATATCGAGTAAACAAATTTTCCTAATCTTTCTGTTCAAGCGCCATCTAC	1.9 RPM ratio (pull-down/input)
GATGATTGTTCTCCCAGCTGATGAATTTGATTATTCGAGTAAACAAATTTTCCTAATCTTTCTGTTCAAGCGCCATCTAC	1.2 RPM ratio (pull-down/input)
GATGATTGTTCTCCCAGCTGATGAATTGGTTTTATCGAGTAAACAAATTTTCCTAATCTTTCTGTTCAAGCGCCATCTAC	1.14 RPM ratio (pull-down/input)
GATGATTGTTCTCCCAGCTGATGAATTTAACGCCTCGAGTAAACAAATTTTCCTAATCTTTCTGTTCAAGCGCCATCTAC	0.91 RPM ratio (pull-down/input)
GATGATTGTTCTCCCAGCTGATGAATTGTTTATATCGAGTAAACAAATTTTCCTAATCTTTCTGTTCAAGCGCCATCTAC	2.47 RPM ratio (pull-down/input)
GATGATTGTTCTCCCAGCTGATGAATTAAATTAATCGAGTAAACAAATTTTCCTAATCTTTCTGTTCAAGCGCCATCTAC	1.01 RPM ratio (pull-down/input)
GATGATTGTTCTCCCAGCTGATGAATTTTAGAGCTCGAGTAAACAAATTTTCCTAATCTTTCTGTTCAAGCGCCATCTAC	0.77 RPM ratio (pull-down/input)
GATGATTGTTCTCCCAGCTGATGAATTCCTCCTGTCGAGTAAACAAATTTTCCTAATCTTTCTGTTCAAGCGCCATCTAC	0.729 RPM ratio (pull-down/input)
GATGATTGTTCTCCCAGCTGATGAATTGTTTCTCTCGAGTAAACAAATTTTCCTAATCTTTCTGTTCAAGCGCCATCTAC	1.33 RPM ratio (pull-down/input)
GATGATTGTTCTCCCAGCTGATGAATTAAAAATATCGAGTAAACAAATTTTCCTAATCTTTCTGTTCAAGCGCCATCTAC	1.35 RPM ratio (pull-down/input)
GATGATTGTTCTCCCAGCTGATGAATTTCCTGCGTCGAGTAAACAAATTTTCCTAATCTTTCTGTTCAAGCGCCATCTAC	0.938 RPM ratio (pull-down/input)
GATGATTGTTCTCCCAGCTGATGAATTAGCAGTCTCGAGTAAACAAATTTTCCTAATCTTTCTGTTCAAGCGCCATCTAC	0.877 RPM ratio (pull-down/input)

Sequence	binding signal
GATGATTGTTCTCCCAGCTGATGAATTAGATTTATCGAGTAAACAAATTTTCCTAATCTTTCTGTTCAAGCGCCATCTAC	1.13 RPM ratio (pull-down/input)
GATGATTGTTCTCCCAGCTGATGAATTAGAAAGGTCGAGTAAACAAATTTTCCTAATCTTTCTGTTCAAGCGCCATCTAC	0.826 RPM ratio (pull-down/input)
GATGATTGTTCTCCCAGCTGATGAATTGCTGTTTTCGAGTAAACAAATTTTCCTAATCTTTCTGTTCAAGCGCCATCTAC	2.45 RPM ratio (pull-down/input)
GATGATTGTTCTCCCAGCTGATGAATTGTTCTTATCGAGTAAACAAATTTTCCTAATCTTTCTGTTCAAGCGCCATCTAC	1.41 RPM ratio (pull-down/input)
GATGATTGTTCTCCCAGCTGATGAATTTTTGTTTTCGAGTAAACAAATTTTCCTAATCTTTCTGTTCAAGCGCCATCTAC	2.71 RPM ratio (pull-down/input)
GATGATTGTTCTCCCAGCTGATGAATTATGTTGGTCGAGTAAACAAATTTTCCTAATCTTTCTGTTCAAGCGCCATCTAC	1.87 RPM ratio (pull-down/input)
GATGATTGTTCTCCCAGCTGATGAATTGCGATTTTCGAGTAAACAAATTTTCCTAATCTTTCTGTTCAAGCGCCATCTAC	1.25 RPM ratio (pull-down/input)
GATGATTGTTCTCCCAGCTGATGAATTCCGTAAATCGAGTAAACAAATTTTCCTAATCTTTCTGTTCAAGCGCCATCTAC	1.2 RPM ratio (pull-down/input)
GATGATTGTTCTCCCAGCTGATGAATTGTTCCTGTCGAGTAAACAAATTTTCCTAATCTTTCTGTTCAAGCGCCATCTAC	0.999 RPM ratio (pull-down/input)
GATGATTGTTCTCCCAGCTGATGAATTTTTTTGTTCGAGTAAACAAATTTTCCTAATCTTTCTGTTCAAGCGCCATCTAC	0.971 RPM ratio (pull-down/input)
GATGATTGTTCTCCCAGCTGATGAATTCGACATATCGAGTAAACAAATTTTCCTAATCTTTCTGTTCAAGCGCCATCTAC	0.996 RPM ratio (pull-down/input)
GATGATTGTTCTCCCAGCTGATGAATTTAGGTACTCGAGTAAACAAATTTTCCTAATCTTTCTGTTCAAGCGCCATCTAC	0.947 RPM ratio (pull-down/input)
GATGATTGTTCTCCCAGCTGATGAATTATTTTGGTCGAGTAAACAAATTTTCCTAATCTTTCTGTTCAAGCGCCATCTAC	1.35 RPM ratio (pull-down/input)
GATGATTGTTCTCCCAGCTGATGAATTACATAAATCGAGTAAACAAATTTTCCTAATCTTTCTGTTCAAGCGCCATCTAC	1.64 RPM ratio (pull-down/input)
GATGATTGTTCTCCCAGCTGATGAATTTATTGTGTCGAGTAAACAAATTTTCCTAATCTTTCTGTTCAAGCGCCATCTAC	1.88 RPM ratio (pull-down/input)
GATGATTGTTCTCCCAGCTGATGAATTGGTTTGGTCGAGTAAACAAATTTTCCTAATCTTTCTGTTCAAGCGCCATCTAC	0.947 RPM ratio (pull-down/input)
